An excerpt weighted towards active compounds, which were near 0.84% of everything screened.
PPARg SRC-3 ag: agonists of human PPARgamma SRC-3 coactivator recruitment; AID 731; activation, % at 8 µM; P37231; biochemical PPARgamma/SRC-3 coactivator recruitment assay; 200,000 tested, 0.26% active; in the data active = activation above about 23%;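 also: 0% = DMSO and 100% = reference agonist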
Target sequence (P37231 whole entry, looked up): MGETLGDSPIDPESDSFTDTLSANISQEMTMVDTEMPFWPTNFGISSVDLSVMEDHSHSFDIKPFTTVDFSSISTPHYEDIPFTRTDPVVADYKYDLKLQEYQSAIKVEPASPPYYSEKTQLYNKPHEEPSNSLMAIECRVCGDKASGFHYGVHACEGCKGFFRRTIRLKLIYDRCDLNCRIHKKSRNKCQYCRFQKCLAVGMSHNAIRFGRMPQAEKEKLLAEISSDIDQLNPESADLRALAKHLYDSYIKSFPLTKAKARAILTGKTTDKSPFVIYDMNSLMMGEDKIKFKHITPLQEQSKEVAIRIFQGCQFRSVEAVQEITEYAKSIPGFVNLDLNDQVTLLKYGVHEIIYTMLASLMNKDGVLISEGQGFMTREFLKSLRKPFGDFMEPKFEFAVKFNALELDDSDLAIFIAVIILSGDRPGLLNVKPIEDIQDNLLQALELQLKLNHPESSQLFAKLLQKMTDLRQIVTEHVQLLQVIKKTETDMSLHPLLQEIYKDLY
SRC1 TRFRET art: TR-FRET artefact, counter-screen to PPARgamma/SRC-1 agonist assay; TR-FRET detection artefact counter-screen, emission ratio; hits give high values; 99,000 tested, 0.34% active; AID 1051; TR-FRET ratio at 8 µM; in the data active = TR-FRET ratio above about 2300
SRC2 TRFRET art: flags TR-FRET format artefacts in PPARgamma SRC-2 recruitment agonist screen; TR-FRET ratio at 8 µM; 200,000 tested, 0.4% active; TR-FRET artefact counter-screen; hits give high values; AID 1049
PPARg SRC1 recr: promotes SRC-1 coactivator recruitment by human PPARgamma; PPARgamma-SRC-1 coactivator recruitment biochemical assay; activation, % at 8 µM; 200,000 tested, 0.41% active; AID 631; in the data active = activation above about 19%;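 also: 0% = DMSO and 100% = reference agonist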
SRC3 TRFRET art: TR-FRET artefact, counter-screen to PPARgamma/SRC-3 agonist assay; 99,000 tested, 0.39% active; PPARgamma/SRC-3 format; hits give high values; AID 1048; TR-FRET ratio at 8 µM
PPARg SRC-2 ag: promotes SRC-2 coactivator recruitment by human PPARgamma; P37231; PPARgamma LBD-SRC-2 recruitment, biochemical; activation, % at 8 µM; 200,000 tested, 0.34% active; AID 1032; in the data active = activation above about 22%;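 also: 0% = vehicle and 100% = reference agonist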
* marks the source's active call; other numbers are inactive results. Rule as the data show it, unless noted: active = TR-FRET ratio above about 2000; inactive = the rest.

What do the screens show for `CCOc1ccc2[nH]c(=O)c(C(c3nnnn3C3CCCCC3)N3CCN(CC)CC3)cc2c1` (stereo not drawn)?
PPARg SRC-3 ag: -1; SRC2 TRFRET art: 1638; PPARg SRC1 recr: 5; PPARg SRC-2 ag: 1

What do the screens show for `O=c1c(Cl)nc2cc(Cl)ccc2n1CCNc1ncc(C(F)(F)F)cc1Cl`?
PPARg SRC-3 ag: -6; SRC2 TRFRET art: 1553; PPARg SRC1 recr: 32*; PPARg SRC-2 ag: 3

Results for CC1=NNC(=O)C1CC(=O)N/N=C(\C)c1ccco1 (stereo not drawn) ?
PPARg SRC-3 ag: 2; SRC1 TRFRET art: 2343*; SRC2 TRFRET art: 1775; PPARg SRC1 recr: 2; SRC3 TRFRET art: 1454; PPARg SRC-2 ag: 6

How did CCOc1ccc2[nH]c(=O)c(C(c3nnnn3C3CCCCC3)N3CCN(C)CC3)cc2c1 (stereo not drawn) do in these assays?
PPARg SRC-3 ag: 1; SRC1 TRFRET art: 2124; SRC2 TRFRET art: 1495; PPARg SRC1 recr: 23*; SRC3 TRFRET art: 1653; PPARg SRC-2 ag: 5

How did CCOc1ccc(NC(=O)Nc2cc(-c3ccccc3)sc2C(=O)OC)cc1 do in these assays?
PPARg SRC-3 ag: -1; SRC1 TRFRET art: 1837; SRC2 TRFRET art: 1494; PPARg SRC1 recr: 5; SRC3 TRFRET art: 1594; PPARg SRC-2 ag: 1

How did O=C(c1ccc(Nc2cccc(C(F)(F)F)c2)nc1)N1CCCC1 do in these assays?
PPARg SRC-3 ag: 7; SRC2 TRFRET art: 1376; PPARg SRC1 recr: 0; PPARg SRC-2 ag: -5

Results for CNC(=S)N1N=C(c2ccc(C)cc2)CC1c1ccc(N(C)C)cc1 (stereo not drawn) ?
PPARg SRC-3 ag: 4; SRC1 TRFRET art: 2359*; SRC2 TRFRET art: 1857; PPARg SRC1 recr: 5; SRC3 TRFRET art: 2431*; PPARg SRC-2 ag: 5

How did O=C(c1ccc(Cn2c(=S)[nH]c3ccc(N4CCOCC4)cc3c2=O)cc1)N1CCN(c2ccc(F)cc2)CC1 do in these assays?
PPARg SRC-3 ag: 14; SRC1 TRFRET art: 3474*; SRC2 TRFRET art: 2803*; PPARg SRC1 recr: 20; SRC3 TRFRET art: 3426*; PPARg SRC-2 ag: 17

Results for O=C(CSc1ccccc1C(=O)O)NCC1CCCCC1 ?
PPARg SRC-3 ag: 4; SRC1 TRFRET art: 1796; SRC2 TRFRET art: 1480; PPARg SRC1 recr: -8; SRC3 TRFRET art: 1436; PPARg SRC-2 ag: 2

Results for CCOC(=O)Nc1ccccc1C(=O)Nc1cc(C)cc(C)c1 ?
PPARg SRC-3 ag: 6; SRC1 TRFRET art: 1754; SRC2 TRFRET art: 1463; PPARg SRC1 recr: -1; SRC3 TRFRET art: 1456; PPARg SRC-2 ag: 4

What do the screens show for `CCN(CC)S(=O)(=O)c1ccc(N2CCOCC2)c(NC(=O)c2cc(-c3ccccn3)nc3ccccc23)c1`?
PPARg SRC-3 ag: 1; SRC1 TRFRET art: 2421*; SRC2 TRFRET art: 1811; PPARg SRC1 recr: 6; SRC3 TRFRET art: 2191*; PPARg SRC-2 ag: 8

Results for CNC(=S)N1N=C(c2ccc(C)cc2)CC1c1cc(OC)ccc1OC (stereo not drawn) ?
PPARg SRC-3 ag: 6; SRC1 TRFRET art: 2589*; SRC2 TRFRET art: 1638; PPARg SRC1 recr: 11; SRC3 TRFRET art: 2547*; PPARg SRC-2 ag: 5

Results for CCOC12NC(=O)CC(=O)N1C(c1ccccc1)=CS2 (stereo not drawn) ?
PPARg SRC-3 ag: 18; SRC1 TRFRET art: 1855; SRC2 TRFRET art: 1653; PPARg SRC1 recr: 10; SRC3 TRFRET art: 2220*; PPARg SRC-2 ag: 7

How did Cn1c(=O)c2[nH]c(-c3ccccc3)c(O)c2n(C)c1=O do in these assays?
PPARg SRC-3 ag: 11; SRC1 TRFRET art: 2338*; SRC2 TRFRET art: 1679; PPARg SRC1 recr: 8; SRC3 TRFRET art: 1758; PPARg SRC-2 ag: 10

What do the screens show for `Cc1ccccc1-n1c(C)cc(/C=N/NC(=O)c2ccncc2)c1C`?
PPARg SRC-3 ag: -6; SRC2 TRFRET art: 1379; PPARg SRC1 recr: -4; PPARg SRC-2 ag: -6

What do the screens show for `CC(C)NC(=O)NC(=O)COC(=O)c1ccccc1F`?
PPARg SRC-3 ag: 3; SRC1 TRFRET art: 1701; SRC2 TRFRET art: 1407; PPARg SRC1 recr: 0; SRC3 TRFRET art: 1341; PPARg SRC-2 ag: 7

Results for Cc1ccc(C2=NC3(CCCCC3)NC2=S)cc1 ?
PPARg SRC-3 ag: 0; SRC1 TRFRET art: 1722; SRC2 TRFRET art: 1697; PPARg SRC1 recr: -2; SRC3 TRFRET art: 1567; PPARg SRC-2 ag: -2

How did COc1cccc(-c2csc(N3CCN(C(=O)NC45CC6CC(CC(C6)C4)C5)CC3)n2)c1 do in these assays?
PPARg SRC-3 ag: 11; SRC2 TRFRET art: 2123*; PPARg SRC1 recr: 0; PPARg SRC-2 ag: 0

Results for CN(C)c1ccc(-c2nn3c(-c4ccc(Cl)cc4Cl)nnc3s2)cc1 ?
PPARg SRC-3 ag: -3; SRC1 TRFRET art: 1837; SRC2 TRFRET art: 1484; PPARg SRC1 recr: 3; SRC3 TRFRET art: 1563; PPARg SRC-2 ag: 5

What do the screens show for `Nc1nc(C2CCCN2S(=O)(=O)c2ccc(Cl)cc2)cs1` (stereo not drawn)?
PPARg SRC-3 ag: 5; SRC2 TRFRET art: 1686; PPARg SRC1 recr: 21*; PPARg SRC-2 ag: 7

What do the screens show for `Cc1ccc(C(=O)Nc2ccc(Oc3ccc(C(=O)O)c(C(=O)O)c3)cc2)cc1C`?
PPARg SRC-3 ag: 1; SRC2 TRFRET art: 1940; PPARg SRC1 recr: 6; PPARg SRC-2 ag: 22*

Results for CCCCn1c(SCc2nc(N)nc(Nc3ccccc3C)n2)nc2ccccc2c1=O ?
PPARg SRC-3 ag: -10; SRC2 TRFRET art: 1460; PPARg SRC1 recr: -2; PPARg SRC-2 ag: -5

Results for CCOC(=O)c1ccccc1NC(=O)c1cn(-c2ccc(C)c(C)c2)c(=O)c2ccccc12 ?
PPARg SRC-3 ag: 9; SRC1 TRFRET art: 1817; SRC2 TRFRET art: 3144*; PPARg SRC1 recr: -1; SRC3 TRFRET art: 1904; PPARg SRC-2 ag: 130*

How did Cc1cccc(NC(=S)Nc2ccc(N3CCOCC3)cc2)c1C do in these assays?
PPARg SRC-3 ag: 11; SRC1 TRFRET art: 2122; SRC2 TRFRET art: 1974*; PPARg SRC1 recr: 18; SRC3 TRFRET art: 1799; PPARg SRC-2 ag: 21

Results for CN(C)S(=O)(=O)c1cccc(C(=O)OCC(=O)NC2CCCc3ccccc32)c1 (stereo not drawn) ?
PPARg SRC-3 ag: 4; SRC1 TRFRET art: 1741; SRC2 TRFRET art: 1549; PPARg SRC1 recr: 1; SRC3 TRFRET art: 1697; PPARg SRC-2 ag: -6

How did COC(=O)CSc1nc(C)c(C(=O)Nc2ccccc2C)c(-c2ccc(Cl)cc2)c1C#N do in these assays?
PPARg SRC-3 ag: -1; SRC1 TRFRET art: 1720; SRC2 TRFRET art: 1652; PPARg SRC1 recr: -6; SRC3 TRFRET art: 2162*; PPARg SRC-2 ag: -4

Results for CCNc1ccc(C2(O)C(=O)c3ccccc3C2=O)cc1 ?
PPARg SRC-3 ag: 3; SRC1 TRFRET art: 1692; SRC2 TRFRET art: 1446; PPARg SRC1 recr: 7; SRC3 TRFRET art: 1599; PPARg SRC-2 ag: 1

What do the screens show for `COc1ccc(/C=C2\C(=O)N(c3c(Cl)cc(Cl)cc3Cl)N=C2NC(=O)c2cccc([N+](=O)[O-])c2)cc1`?
PPARg SRC-3 ag: 0; SRC1 TRFRET art: 1765; SRC2 TRFRET art: 1616; PPARg SRC1 recr: -3; SRC3 TRFRET art: 1782; PPARg SRC-2 ag: -3

Screens from PubChem.
